This note sets out measurements from a collection of fitness landscapes (doi:10.1126/science.1257360).

To fix the notation:
B1: PhoQ; a variant is named by its letters at X, in order, P23837 (parent)
chain: MKKLLRLFFPLSLRVRFLLATAAVVLVLSLAYGMVALIGYSVSFDKTTFRLLRGESNLFYTLAKWENNKLHVELPENIDKQSPTMTLIYDENGQLLWAQRDVPWLMKMIQPDWLKSNGFHEIEADVNDTSLLLSGDHSIQQQLQEVREDDDDAEMTHSVAVNVYPATSRMPKLTIVVVDTIPVELKSSYMVWSWFIYVLSANLLLVIPLLWVAAWWSLRPIEALAKEVRELEEHNRELLNPATTRELTSLVRNLNRLLKSERERYDKYRTTLTDLTHSLKTPLXXLQXXLRSLRSEKMSVSDAEPVMLEQISRISQQIGYYLHRASMRGGTLLSRELHPVAPLLDNLTSALNKVYQRKGVNISLDISPEISFVGEQNDFVEVMGNVLDNACKYCLEFVEISARQTDEHLYIVVEDDGPGIPLSKREVIFDRGQRVDTLRPGQGVGLAVAREITEQYEGKIVAGESMLGGARMEVIFGRQHSAPKDE

Whole data set: some 140,000 sequences, median “enrichment ratio after two sorts for PhoP signalling” near 0, cut for the highest 2% near 11. The sample holds the highest values, similar sequences and a random draw of the others, so the mix is not that of the screen.

Variants of B1 are the subject of this experiment. Briefly: enrichment ratio after two sorts for PhoP signalling (ratio (wild type AVST 3.29)); higher = more functional. To be noted: with PhoP (E. coli).
Regarding HHWE, the enrichment ratio is no more than 0.25. The same measure for TAMS: 7.61; for TAQS: 14.2.

Consider TAVA, for which the enrichment ratio is no more than 0.25. With TAGF the figure was 13.2; with LQQF, no more than 0.25.

Turning to LQQS, the enrichment ratio was no more than 0.25. The same measure for TAPV: no more than 0.25. The same measure for TAQF: 14. The same measure for YAGF: no more than 0.25; for TAMV: 14.2; for TAHF: 10.3. Turning to IAGF, the enrichment ratio was no more than 0.25. For the variant KVFQ, the enrichment ratio was no more than 0.25. With TFVR the figure was no more than 0.25; with QGQK, no more than 0.25; with PHIC, no more than 0.25.

Regarding NSGR, the enrichment ratio was no more than 0.25.

SWSS: the enrichment ratio is no more than 0.25. The same measure for AQVW: no more than 0.25; for THPY: no more than 0.25. As for TAWV, the enrichment ratio was 12.8. The same measure for NAAF: no more than 0.25; for TAVK: no more than 0.25; for TAMF: 19.6. The same measure for TAAF: 18.4; for YAMF: no more than 0.25.

For IAMF, the enrichment ratio was no more than 0.25. With KAAF the figure was no more than 0.25; with TAWI, 10.7. With DPRG, the enrichment ratio was no more than 0.25. With GCCQ the figure was 8.03; with NNVY, no more than 0.25. In the case of MPPF, the enrichment ratio is no more than 0.25. The same measure for QTGS: 0.628. The same measure for SDDV: 0.265; for WLTS: no more than 0.25. The same measure for AVSI: 13.1; for AVCA: 6.97.

As to AVVG, the enrichment ratio is 11.2. With AVDH the figure was no more than 0.25. For the variant AVMG, the enrichment ratio stood at 2.13. The same measure for AVTG: 11.3. The same measure for HSNG: no more than 0.25. With ERPM the figure was no more than 0.25. QHPH: the enrichment ratio was no more than 0.25. The same measure for QLCK: no more than 0.25; for FVDN: no more than 0.25. With QVDS the figure was 1.54; with QVDN, 11.3.

On to QLNM, for which the enrichment ratio is no more than 0.25.

In the case of QLWM, the enrichment ratio came out at 12.6. As for TVDY, the enrichment ratio is no more than 0.25.

Take LNHC: the enrichment ratio is no more than 0.25. Take QLDN: the enrichment ratio was no more than 0.25. The same measure for QVDY: 11.3; for LVHC: 15; for LPHC: no more than 0.25. With LLFG the figure was no more than 0.25; with YKSC, no more than 0.25; with GCVC, no more than 0.25. As to HYNH, the enrichment ratio is no more than 0.25. Consider QRWG, for which the enrichment ratio is no more than 0.25.

KSDH: the enrichment ratio is no more than 0.25.

Consider QPWG, for which the enrichment ratio is no more than 0.25. With QSDS the figure was 20.8; with QSWG, 18. As to QADY, the enrichment ratio was found to be 11.7. The same measure for QSDH: 18.9.

As for QADS, the enrichment ratio worked out at 3.89.

Take KADY: the enrichment ratio was no more than 0.25. With QSDK the figure was no more than 0.25; with QEDH, no more than 0.25; with QSDA, 7.1. The same measure for QIRT: no more than 0.25; for QYHW: no more than 0.25.

Take CPHF: the enrichment ratio was no more than 0.25. With NKSG the figure was no more than 0.25. The same measure for VAGL: 1.62. With RRLA the figure was no more than 0.25; with QAAM, no more than 0.25. As to QSHF, the enrichment ratio stood at 9.45. The same measure for QSHV: 11.3; for KSHI: no more than 0.25. The same measure for QSGV: 3.83; for KNHV: no more than 0.25; for QSDI: 14.8. With QPDI the figure was no more than 0.25; with QEAM, no more than 0.25. As for KSDI, the enrichment ratio was no more than 0.25. The same measure for QSAM: 14.5. With QSHI the figure was 15.9; with SNHK, no more than 0.25.

For ELHR, the enrichment ratio was no more than 0.25. With RESM the figure was no more than 0.25. As to NKRK, the enrichment ratio is no more than 0.25. The same measure for MWRP: no more than 0.25; for GFQI: no more than 0.25. NFAP: the enrichment ratio is no more than 0.25. The same measure for QSGM: 21.6; for QSWI: 21.7. The same measure for QSGD: no more than 0.25; for QSLA: no more than 0.25; for QSPM: no more than 0.25. The same measure for QSTH: no more than 0.25.

For the variant QPWA, the enrichment ratio is no more than 0.25. Turning to QRWA, the enrichment ratio is no more than 0.25.

For the variant QSWM, the enrichment ratio was 11.9.

On to QSRM, for which the enrichment ratio is no more than 0.25. As to QSWA, the enrichment ratio came out at 14.9. Regarding QSCK, the enrichment ratio is no more than 0.25. With WMFH the figure was no more than 0.25; with WHID, no more than 0.25. The same measure for WSCR: no more than 0.25; for TVMI: 1.87; for WGFP: no more than 0.25.

Take HKEM: the enrichment ratio is no more than 0.25. The same measure for ESDT: no more than 0.25; for KSNM: no more than 0.25; for QSHQ: 22.4.

Regarding QYMG, the enrichment ratio was no more than 0.25. With QYWG the figure was 16.3; with QSHP, no more than 0.25. With QSNM the figure was 13.1; with QSDY, 14.5.

As to QSTD, the enrichment ratio was no more than 0.25.

On to QENM, for which the enrichment ratio is no more than 0.25.

QYWI: the enrichment ratio was no more than 0.25. With QSWY the figure was 7.32. With KSDY the figure was no more than 0.25; with HQNG, no more than 0.25. With FDDI the figure was no more than 0.25; with SMYF, no more than 0.25. Turning to YYYI, the enrichment ratio is no more than 0.25. As for FAGN, the enrichment ratio was no more than 0.25. With ICGK the figure was no more than 0.25; with IRTW, no more than 0.25; with QLHC, 21.3.

QVHC: the enrichment ratio is no more than 0.25. The same measure for QSDM: 13.7; for QPWD: no more than 0.25.

As to QRWD, the enrichment ratio is no more than 0.25.

Consider QRHC, for which the enrichment ratio was no more than 0.25. As for QPDM, the enrichment ratio was no more than 0.25. On to FFDM, for which the enrichment ratio is no more than 0.25. Turning to QGGM, the enrichment ratio turned out to be 4.35. The same measure for QSWD: 22.4; for KSDM: no more than 0.25; for QGDM: 27.5.

Consider WGMH, for which the enrichment ratio is no more than 0.25. As for ANRC, the enrichment ratio was no more than 0.25. With KGAG the figure was no more than 0.25. The same measure for TIPQ: no more than 0.25; for PTHR: no more than 0.25; for RGAL: 0.701. The same measure for MGAL: 15.5; for TGAL: 15.9. As to NEAL, the enrichment ratio is no more than 0.25. With KAAL the figure was 1.81; with GGAL, 4.27. With TEAL the figure was 14.7. With MEAL the figure was 8.16; with NGAL, no more than 0.25; with NAAL, no more than 0.25. Consider QRAL, for which the enrichment ratio is no more than 0.25.

Consider TAAL, for which the enrichment ratio came out at 11.4. For EAAP, the enrichment ratio is no more than 0.25. The same measure for LSEF: no more than 0.25; for DGFG: no more than 0.25; for EQRH: no more than 0.25.

With KHEV, the enrichment ratio was no more than 0.25. With INFP the figure was no more than 0.25; with TDLE, no more than 0.25.

NRFY: the enrichment ratio is no more than 0.25.

For the variant VSYR, the enrichment ratio was no more than 0.25.

With PTNE, the enrichment ratio is no more than 0.25. With FSIC the figure was no more than 0.25; with PHTQ, no more than 0.25; with QGAL, 15.6. The same measure for FFAL: no more than 0.25; for QAAL: 3.3. With LMWN the figure was no more than 0.25; with HINH, no more than 0.25. For KPLN, the enrichment ratio was no more than 0.25. With FSLS, the enrichment ratio came out at 9.54. The same measure for KSLA: no more than 0.25; for TSLT: 13.3. Consider KSLT, for which the enrichment ratio was no more than 0.25. Regarding TSWI, the enrichment ratio was 3.63. For the variant TSLA, the enrichment ratio came to 16.6.

With FSLT, the enrichment ratio worked out at 7.83. In the case of KSLS, the enrichment ratio is no more than 0.25. With TSLS the figure was 15.9; with NSLN, no more than 0.25.

In the case of KSLN, the enrichment ratio is no more than 0.25. With TSLN the figure was 16.9.
